Several values for one entry are separate records, joined by “and”; a condition that tells them apart may be missing. Equal entries are not always repeated. Records with an inconclusive call do not appear. Some compounds were tested as several samples or in several runs, with calls that do not always agree. Activity calls are given as the source filed them. The calls were made as follows, unless noted: active = hit-call score of the fitted dose curve at least 0.9, where 1 is the maximum; inconclusive = response in the unintended direction; inactive = score below 0.9.
Experiments:
[1] = target: mouse Peroxisome Proliferator-activated Receptor gamma (PPARg), Pparg (gene 19016) (UniProt P37238); assay: ATG_mPPARg_XSP2: Attagene TRANS-FACTORIAL Multi-Species (XSP2) HepG2 Assay for mouse Peroxisome Proliferator-activated Receptor gamma (PPARg) (AID 2283830);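 also: hits are gains in reporter mRNA above DMSO so AC50 marks activation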
Chain of mouse Peroxisome Proliferator-activated Receptor gamma (PPARg), Pparg (gene 19016) (P37238 whole entry, looked up, the tested form may be a part): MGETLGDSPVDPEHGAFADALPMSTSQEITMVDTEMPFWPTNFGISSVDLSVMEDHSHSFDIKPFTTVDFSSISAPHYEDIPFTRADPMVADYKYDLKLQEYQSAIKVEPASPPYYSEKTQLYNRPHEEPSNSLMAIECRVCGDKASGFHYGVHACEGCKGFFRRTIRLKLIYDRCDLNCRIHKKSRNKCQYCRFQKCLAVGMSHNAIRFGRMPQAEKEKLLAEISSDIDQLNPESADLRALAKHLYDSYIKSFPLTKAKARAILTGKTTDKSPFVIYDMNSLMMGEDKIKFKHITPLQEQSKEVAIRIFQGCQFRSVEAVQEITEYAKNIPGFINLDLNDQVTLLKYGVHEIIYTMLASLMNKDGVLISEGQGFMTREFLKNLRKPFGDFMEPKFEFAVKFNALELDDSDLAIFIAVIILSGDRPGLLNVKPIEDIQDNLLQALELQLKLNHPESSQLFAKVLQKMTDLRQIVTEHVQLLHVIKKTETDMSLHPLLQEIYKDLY
In short: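 Multiplexed TRANS reporter readout: after 24 h chemical exposure of transfected HepG2 cells (with 3 nM 6-alpha-fluorotestosterone, 1.5 nM norgestrel present), RNA reverse-transcribed, amplified, 6-FAM-labelled and resolved by capillary electrophoresis; mouse PPARg-Gal4 induction scored against DMSO.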

[2] = target: Nuclear receptor subfamily 1 group I member 2 (Mus musculus) (UniProt O54915); assay: ATG_mPXR_XSP2: Attagene TRANS-FACTORIAL Multi-Species (XSP1) HepG2 Assay for mouse Pregnane X Receptor (PXR) (AID 2283831)
Chain of Nuclear receptor subfamily 1 group I member 2 (Mus musculus) (O54915 whole entry, looked up, the tested form may be a part): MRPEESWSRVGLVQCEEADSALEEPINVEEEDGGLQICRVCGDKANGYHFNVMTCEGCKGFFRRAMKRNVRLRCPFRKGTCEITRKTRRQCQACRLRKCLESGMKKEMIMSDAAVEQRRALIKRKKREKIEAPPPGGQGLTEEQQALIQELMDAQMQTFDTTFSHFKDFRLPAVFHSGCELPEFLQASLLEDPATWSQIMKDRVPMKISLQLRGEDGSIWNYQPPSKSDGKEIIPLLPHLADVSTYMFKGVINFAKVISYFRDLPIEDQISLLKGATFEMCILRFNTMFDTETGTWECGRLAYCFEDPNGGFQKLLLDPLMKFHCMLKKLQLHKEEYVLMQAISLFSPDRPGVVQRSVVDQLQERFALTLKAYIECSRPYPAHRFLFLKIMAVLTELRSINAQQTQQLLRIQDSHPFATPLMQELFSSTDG
In short: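 HepG2 cells transiently transfected with GAL4-UAS reporter units expressing chimeric NR-GAL4 proteins; reporter mRNA measured 24 h after dosing by RT-PCR with 6-FAM labelling and capillary electrophoresis, gain of signal relative to DMSO.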

[3] = target: zebrafish Thyroid Hormone Receptor alpha (TRa), thraa (gene 30670) (UniProt Q98867); assay: ATG_zfTRa_XSP2: Attagene TRANS-FACTORIAL Multi-Species (XSP1) HepG2 Assay for zebrafish Thyroid Hormone Receptor alpha (TRa) (AID 2283832);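 also: actives raise zebrafish TRa-Gal4 reporter transcript above DMSO baseline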
Chain of zebrafish Thyroid Hormone Receptor alpha (TRa), thraa (gene 30670) (Q98867 whole entry, looked up, the tested form may be a part): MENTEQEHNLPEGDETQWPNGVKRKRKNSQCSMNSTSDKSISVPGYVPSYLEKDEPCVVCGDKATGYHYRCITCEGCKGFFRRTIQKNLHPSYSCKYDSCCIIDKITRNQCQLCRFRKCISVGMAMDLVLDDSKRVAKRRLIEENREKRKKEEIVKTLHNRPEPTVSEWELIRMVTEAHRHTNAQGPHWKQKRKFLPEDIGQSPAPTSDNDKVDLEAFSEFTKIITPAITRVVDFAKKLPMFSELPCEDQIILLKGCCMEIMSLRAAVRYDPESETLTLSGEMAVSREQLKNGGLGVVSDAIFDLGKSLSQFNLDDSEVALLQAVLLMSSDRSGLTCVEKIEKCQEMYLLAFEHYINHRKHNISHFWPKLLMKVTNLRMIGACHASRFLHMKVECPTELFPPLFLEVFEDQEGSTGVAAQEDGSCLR
In short: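 Multiplexed TRANS reporter format in HepG2; the medium also contained 3 nM 6-alpha-fluorotestosterone and 1.5 nM norgestrel. Reporter mRNA after 24 h read by RT-PCR and capillary electrophoresis, scored as induction over DMSO.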

[4] = tested on: zebrafish Peroxisome Proliferator-activated Receptor gamma (PPARg), gene 557037; assay: ATG_zfPPARg_XSP2: Attagene TRANS-FACTORIAL Multi-Species (XSP2) HepG2 Assay for zebrafish Peroxisome Proliferator-activated Receptor gamma (PPARg) (AID 2283833);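 also: actives increase reporter signal over DMSO so AC50 reflects activation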
In short: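 HepG2 cells transiently transfected with GAL4-UAS reporter units expressing a zebrafish PPARg–GAL4 chimera; compound exposure 24 h. Reporter mRNA quantified by RT-PCR with fluorescent labelling and capillary electrophoresis; gain of signal fitted relative to DMSO baseline.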

[5] = tested on: turtle Thyroid Hormone Receptor, alpha (TRa), gene 101949057; assay: ATG_trTRa_XSP2: Attagene TRANS-FACTORIAL Multi-Species (XSP1) HepG2 Assay for turtle Thyroid Hormone Receptor, alpha (TRa) (AID 2283834);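 also: hits raise reporter mRNA over the DMSO baseline so AC50 marks activators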
In short: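 HepG2 cells transiently transfected with multiplexed GAL4-UAS reporter units expressing chimeric NR-Gal4 proteins were dosed for 24 hours. Reporter mRNA was quantified by RT-PCR with 6-FAM labelling and capillary electrophoresis, gain of signal scored against DMSO.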

[6] = target: frog Thyroid hormone Receptor alpha (TRa), thra-a (gene 397942) (UniProt P15204); assay: ATG_frTRa_XSP2: Attagene TRANS-FACTORIAL Multi-Species (XSP2) HepG2 Assay for frog Thyroid hormone Receptor alpha (TRa) (AID 2283839);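 as to AC50: AC50 reflects induction of frog TRa-driven reporter mRNA above DMSO baseline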
Chain of frog Thyroid hormone Receptor alpha (TRa), thra-a (gene 397942) (P15204 whole entry, looked up, the tested form may be a part): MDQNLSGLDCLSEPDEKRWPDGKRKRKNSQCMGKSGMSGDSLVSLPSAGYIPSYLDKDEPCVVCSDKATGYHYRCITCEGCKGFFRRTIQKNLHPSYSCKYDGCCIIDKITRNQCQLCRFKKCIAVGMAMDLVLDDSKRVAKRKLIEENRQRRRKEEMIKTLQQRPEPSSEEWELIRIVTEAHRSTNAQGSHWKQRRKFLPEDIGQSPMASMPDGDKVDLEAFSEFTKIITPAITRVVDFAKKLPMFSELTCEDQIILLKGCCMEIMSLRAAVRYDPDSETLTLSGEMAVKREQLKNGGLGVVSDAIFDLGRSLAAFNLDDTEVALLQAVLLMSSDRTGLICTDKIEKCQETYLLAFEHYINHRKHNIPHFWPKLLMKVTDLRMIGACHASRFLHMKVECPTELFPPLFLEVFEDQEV
In short: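 HepG2 cells transiently transfected with multiplexed GAL4-UAS reporter units expressing chimeric frog TRα-Gal4; reporter mRNA read 24 h after dosing by RT-PCR, FAM-labelled primer extension, HpaI digest and capillary electrophoresis. Gain of signal fitted versus DMSO.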

[7] = tested on: Sodium/Iodide Symporter (NIS), SLC5A5 (gene 6528); assay: CPHEA_Stoker_NIS_Inhibition_RAIU: CPHEA's Radioactive Iodide Uptake (RAIU) Assay for Sodium/Iodide Symporter (NIS) Inhibition, Stoker and Laws Labs (AID 2283841)
In short: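 hNIS-HEK293T-EPA cells incubated 2 h at room temperature with compound (0.001–100 uM, 0.5% DMSO) and 329 pM final 125I in HBSS/10 mM HEPES, pH 7.4. Intracellular 125I counted; normalised to DMSO maximal uptake, triplicate, three biological replicates.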

[8] = CPHEA_Stoker_NIS_Cytotoxicity: Cytotoxicity Assessment for CPHEA's Radioactive Iodide Uptake (RAIU) Assay for Sodium/Iodide Symporter (NIS) Inhibition, Stoker and Laws Labs (AID 2283897);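 as to AC50: active means loss of ATP signal versus DMSO meaning cytotoxicity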
In short: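 hNIS-HEK293T-EPA cells, human NIS expressed in HEK293T, treated 2 h with chemicals (0.001–100 uM, 0.5% final DMSO). ATP content read by CellTiter-Glo luminescence; loss of signal analysed relative to DMSO.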

[9] = ATG_M_61_XSP2: Attagene TRANS-FACTORIAL Multi-Species (XSP2) HepG2 Assay for M61 Transcription Factor (Internal Marker) (AID 2283835; active = hit-call score of the fitted dose curve at least 0.9, where 1 is the maximum; inactive = score below 0.9;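 also: reporter mRNA of an internal background marker read by RT-PCR and capillary electrophoresis; active means a rise in signal above the DMSO baseline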)
In short: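 Signal was mRNA induction detected as fluorescence after RT-PCR and capillary electrophoresis, analysed in the gain direction with DMSO as baseline. HepG2 cells transiently carrying reporter constructs received chemicals for 24 h.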

[10] = target: zebrafish Thyroid Hormone Receptor beta (TRb), thrb (gene 30607) (UniProt Q9PVE4); assay: ATG_zfTRb_XSP2: Attagene TRANS-FACTORIAL Multi-Species (XSP1) HepG2 Assay for zebrafish Thyroid Hormone Receptor beta (TRb) (AID 2283836)
Chain of zebrafish Thyroid Hormone Receptor beta (TRb), thrb (gene 30607) (Q9PVE4 whole entry, looked up): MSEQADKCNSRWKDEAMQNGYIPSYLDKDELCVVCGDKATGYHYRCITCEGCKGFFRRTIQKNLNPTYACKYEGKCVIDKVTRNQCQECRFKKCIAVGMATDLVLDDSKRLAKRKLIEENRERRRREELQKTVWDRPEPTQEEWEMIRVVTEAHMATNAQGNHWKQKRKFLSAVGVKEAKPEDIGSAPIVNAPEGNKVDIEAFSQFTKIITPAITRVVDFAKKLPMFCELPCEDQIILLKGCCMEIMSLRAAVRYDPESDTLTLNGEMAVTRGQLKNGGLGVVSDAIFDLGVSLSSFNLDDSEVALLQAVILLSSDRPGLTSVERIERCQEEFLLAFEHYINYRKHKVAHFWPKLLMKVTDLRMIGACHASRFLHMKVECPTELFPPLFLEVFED
In short: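 Multiplexed trans-activation in HepG2 cells, 24 h treatment, with reporter mRNA read by RT-PCR and capillary electrophoresis. Gain-of-signal against DMSO.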

[11] = target: human Thyroid hormone Receptor alpha (TRa), THRA (gene 7067) (UniProt P10827); assay: ATG_hTRa_XSP2: Attagene TRANS-FACTORIAL Multi-Species (XSP2) HepG2 Assay for human Thyroid hormone Receptor alpha (TRa) (AID 2283838)
Chain of human Thyroid hormone Receptor alpha (TRa), THRA (gene 7067) (P10827 whole entry, looked up, the tested form may be a part): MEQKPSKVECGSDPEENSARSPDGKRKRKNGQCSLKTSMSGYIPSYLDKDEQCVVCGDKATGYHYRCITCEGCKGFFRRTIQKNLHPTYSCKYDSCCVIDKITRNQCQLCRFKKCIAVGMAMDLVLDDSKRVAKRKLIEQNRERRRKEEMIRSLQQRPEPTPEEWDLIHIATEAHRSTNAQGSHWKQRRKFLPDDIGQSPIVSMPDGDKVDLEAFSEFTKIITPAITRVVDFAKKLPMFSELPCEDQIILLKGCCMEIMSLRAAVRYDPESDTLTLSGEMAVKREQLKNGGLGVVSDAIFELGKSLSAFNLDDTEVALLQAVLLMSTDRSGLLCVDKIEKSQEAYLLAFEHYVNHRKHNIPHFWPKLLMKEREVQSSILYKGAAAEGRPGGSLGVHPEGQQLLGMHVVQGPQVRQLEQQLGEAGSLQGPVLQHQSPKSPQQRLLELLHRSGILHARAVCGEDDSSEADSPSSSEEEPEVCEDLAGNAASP
In short: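 Gain-of-signal in reporter mRNA, relative to DMSO, after 24 h dosing of transfected HepG2; quantitation by RT-PCR fragment analysis on capillary electrophoresis.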

[12] = target: human Thyroid hormone Receptor beta (TRb), THRB (gene 7068) (UniProt P10828); assay: ATG_hTRb_XSP2: Attagene TRANS-FACTORIAL Multi-Species (XSP2) HepG2 Assay for human Thyroid hormone Receptor beta (TRb) (AID 2283840);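 also: actives raise reporter mRNA so potency reflects agonist-like gain of signal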
Chain of human Thyroid hormone Receptor beta (TRb), THRB (gene 7068) (P10828 whole entry, looked up, the tested form may be a part): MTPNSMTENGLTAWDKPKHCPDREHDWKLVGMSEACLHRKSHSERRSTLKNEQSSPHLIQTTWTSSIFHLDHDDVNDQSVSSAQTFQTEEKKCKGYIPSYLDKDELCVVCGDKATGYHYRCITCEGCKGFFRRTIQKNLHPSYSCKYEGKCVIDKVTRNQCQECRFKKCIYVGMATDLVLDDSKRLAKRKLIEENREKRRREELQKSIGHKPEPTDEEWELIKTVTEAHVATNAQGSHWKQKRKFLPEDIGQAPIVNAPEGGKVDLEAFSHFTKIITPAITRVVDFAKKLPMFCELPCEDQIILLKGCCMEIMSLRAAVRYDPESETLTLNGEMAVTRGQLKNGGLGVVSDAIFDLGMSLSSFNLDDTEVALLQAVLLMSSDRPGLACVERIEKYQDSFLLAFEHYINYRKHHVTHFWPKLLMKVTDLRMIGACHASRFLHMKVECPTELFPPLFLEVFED
In short: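 HepG2 cells were transiently transfected with GAL4-UAS multiplexed reporter units expressing chimeric NR-Gal4 proteins, dosed 24 h; reporter mRNA was quantified by RT-PCR, fluorescent labeling, HpaI digestion and capillary electrophoresis, fitted for gain of signal versus DMSO.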

[13] = ATG_XTT_Cytotoxicity_XSP2: Cytotoxicity Assessment in the Attagene TRANS-FACTORIAL Multi-Species (XSP2) HepG2 Assay (AID 2283837)
In short: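 XTT-based cell number read-out in human HepG2 liver cells carrying transfected reporter units, measured 24 h after chemical dosing. Activity is signal loss versus DMSO baseline.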

[14] = CEETOX_H295R_OHPREG_noMTC: CeeTox H295R High-throughput Steroidogenesis Assay for OH-Pregnenolone (OHPREG), maximum tolerated concentration (MTC) filtered results only (AID 2283912; active = hit-call score of the fitted dose curve at least 0.9, where 1 is the maximum; inactive = score below 0.9); conditions: actives raise or lower the signal
In short: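 Readout is HPLC-MS/MS quantification of 17alpha-hydroxypregnenolone released by forskolin-stimulated H295R cells over 48 h of chemical exposure, DMSO as baseline.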

[15] = CEETOX_H295R_OHPROG_noMTC: CeeTox H295R High-throughput Steroidogenesis Assay for OH-Progesterone (OHPROG), maximum tolerated concentration (MTC) filtered results only (AID 2283914; active = hit-call score of the fitted dose curve at least 0.9, where 1 is the maximum; inactive = score below 0.9); conditions: actives raise or lower the signal
In short: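 Analysis uses all tested concentrations, without maximum-tolerated-concentration screening by MTT. H295R cells, forskolin-primed (10 uM, 48 h), receive chemical for 48 h; hormone in medium measured by HPLC-MS/MS, with bidirectional curve fitting against DMSO.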

[16] = CEETOX_H295R_ANDR_noMTC: CeeTox H295R High-throughput Steroidogenesis Assay for Androstenedione (ANDR), maximum tolerated concentration (MTC) filtered results only (AID 2283915; active = hit-call score of the fitted dose curve at least 0.9, where 1 is the maximum; inactive = score below 0.9); conditions: actives raise or lower the signal
In short: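 Androstenedione secreted into medium was measured by LC-MS/MS after MTBE extraction. Human adrenal H295R cells received 10 uM forskolin for 48 h before 48 h chemical exposure (0.1% DMSO). Gain or loss fitted against DMSO, including concentrations above the MTT-derived MTC.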

Measured: AC50

Oc1ccc(C(c2ccc(O)cc2)(C(F)(F)F)C(F)(F)F)cc1
inactive: [1] | [2] | [3] | [4] | [5] | [6] | [7] | [8]
active: [1] 33.4 µM

CC(C)(c1ccccc1)c1ccc(O)cc1
inactive: [1] | [5] | [9] | [10] | [11] | [6] | [12] | [7] | [8]

ClC(Cl)=C(c1ccc(Cl)cc1)c1ccc(Cl)cc1
inactive: [1] | [2] | [5] | [10] | [6] | [12] | [8]

Cc1ccccc1CO[C@@H]1C[C@@]2(C(C)C)CC[C@]1(C)O2
inactive: [7] | [8]

O=C(O)C(F)(F)C(F)(F)C(F)(F)C(F)(F)C(F)(F)C(F)(F)C(F)(F)C(F)(F)F
inactive: [8]
active: [7] 12 µM

O=S(=O)(O)C(F)(F)C(F)(F)C(F)(F)C(F)(F)F
inactive: [7] | [8]

NS(=O)(=O)C(F)(F)C(F)(F)C(F)(F)C(F)(F)C(F)(F)C(F)(F)C(F)(F)C(F)(F)F
inactive: [7] | [8]

Clc1ccc(C(c2ccccc2Cl)C(Cl)(Cl)Cl)cc1 (configuration not stated)
inactive: [1] | [9] | [11] | [6] | [12]
active: [2] 5.09 µM

CCNc1nc(NC(C)C)nc(SC)n1
inactive: [7] | [8]

CO/C=C(/C(=O)OC)c1ccccc1COc1cccc(C(F)(F)F)n1
inactive: [7] | [8]

CCC(=O)O[C@H]1CC[C@H]2[C@@H]3CCC4=CC(=O)CC[C@]4(C)[C@H]3CC[C@]12C
active: [12] 0.157 µM | [8] 0.646 µM
inactive: [5] | [9] | [10] | [11] | [6] | [12] | [7]

ClC1=C(Cl)[C@]2(Cl)[C@@H]3[C@@H]4C[C@@H]([C@H]5O[C@@H]45)[C@@H]3[C@@]1(Cl)C2(Cl)Cl
inactive: [7] | [8]

CC#Cc1cc(C)nc(Nc2ccccc2)n1
inactive: [7] | [8]

CC(C)(O)C(=O)Nc1ccc([N+](=O)[O-])c(C(F)(F)F)c1
inactive: [2] | [3] | [5] | [9] | [10] | [11] | [12] | [8]
active: [6] 9.93 µM

CCOC(=O)C(O)(c1ccc(Cl)cc1)c1ccc(Cl)cc1
inactive: [3] | [4] | [5] | [9] | [10] | [11] | [6] | [12] | [7] | [8]
active: [1] 10.6 µM and 22.3 µM | [2] 7.9 µM and 8.04 µM | [13] 100 µM | [11] 55.6 µM

COc1ccc(O)c(C(C)(C)C)c1
inactive: [8]

c1ccc(-c2ccccc2)cc1
inactive: [8]

CCCCCCCCOC(=O)c1ccccc1C(=O)OCCCCCCCC
inactive: [14] | [15] | [16]

Cc1cc2c3c(c1)C(c1ccccc1)=N[C@@H](NC(=O)c1ccncc1)C(=O)N3CC2
inactive: [8]

CCC(C)c1cc([N+](=O)[O-])cc([N+](=O)[O-])c1O (configuration not stated)
inactive: [7] | [8]
